# A selection: hits, their analogues and other compounds. The true share with any hit is near 8.1%.
# MCF10A rerep = A quantitative high throughput screen for small molecules that induce DNA re-replication in MCF 10a normal breast cells | MCF 10A DNA re-replication, Hoechst nuclear intensity, 48 h | Potency, µM (series often up to 46.1 µM), inactives show at the highest dose activity, positive = re-replication, actives largely listed as activators | 350,000 compounds, 2.9% hits | AID 624296, 2012; also: % of control where 0% means no effect; nearly all actives have a fitted effect of over 50% in size
# KB-V1 cytotox = qHTS assay for MDR1-selective chemotherapeutics: Primary screen using the drug-selected MDR subline cells KB-V1; 400,000 compounds, 3.4% hits; KB-V1 MDR cells viability, CellTiter-Glo, 72 h; AID 1347076, 2019; Potency, µM (titrated, usually from 46.1 µM), hits mostly cytotoxic; also: % is scaled to controls: 0 for no effect and ±100 for the full control effect; nearly all actives have a fitted effect of over 60% in size
#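 Potencies derive from concentration-effect curves fitted to normalized luminescence (CellTiter-Glo) of KB-V1 cells treated for 72 h at 37 degrees C in phenol-red-free DMEM containing 10% FBS.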
# ELG1 DNA repair = qHTS screen for small molecules that inhibit ELG1-dependent DNA repair in human embryonic kidney (HEK293T) cells expressing luciferase-tagged ELG1; AID 504467, 2011; Potency, µM (highest dose often 46.1 µM), inactives show at the highest dose activity change, negative = inhibition, most hits filed as inhibitors; 330,000 compounds, 2.3% hits; HEK293T ELG1-luciferase reporter, luminescence, 16 h; DNA damage induced by 5-fluorouridine; also: % is scaled to controls: 0 for no effect and ±100 for the full control effect; nearly all actives have a fitted effect of over 55% in size
#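 Cells (2,000 per well) received 5-fluorouridine plus test compound or DMSO and were incubated 16 hr at 37 °C, 5% CO2. Luciferase activity was read by luminescence 30 min after ONE-Glo addition; signal suppression marked inhibition of damage-induced ELG1 function.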
# SW480 rereplic = A quantitative high throughput screen for small molecules that induce DNA re-replication in SW480 colon adenocarcinoma cells. SW480 DNA re-replication, Hoechst DNA content imaging, 48 h. Potency, µM (doses to about 46.1 µM), without a hit: at the highest dose re-replication activation, actives largely listed as activators. 340,000 compounds, 1.8% hits; also: % of control where 0% means no effect; nearly all actives have a fitted effect of over 55% in size
#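 250 cells/well; 23 nL cpd via pin tool; 48 hr, 37 C, 5% CO2; Hoechst 40 min; imager read of total nuclear intensity, ex 405/em 500-530 nm.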
# KB-3-1 tox = qHTS assay for MDR1-selective chemotherapeutics: Primary screen using the parental adenocarcinoma cell KB-3-1; KB-3-1 viability, CellTiter-Glo ATP luminescence, 72 h; Potency, µM (titrated, usually from 46.1 µM), usual class: cytotoxic; 400,000 compounds, 1.4% hits; also: % is scaled to controls: 0 for no effect and ±100 for the full control effect; nearly all actives have a fitted effect of over 60% in size
#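 72 h, 37 °C compound treatment of KB-3-1 parental cells; CellTiter-Glo added, 10 min, luminescence read. Data corrected against DMSO-only plates and normalized before curve fitting.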
# Numbers without * were called inactive; i = inactive; u = inconclusive; x = no result shown; ! = not confirmed by another sample; [ ] = dose if it differs, or a comment. Calls follow the shape of the dose curve; as a rule, active = well fitted curve in the direction sought with a large enough effect; inconclusive = small, poorly fitted or top-dose-only effect, or another doubt; inactive = no such curve, though single readings can be large; an effect the other way counts as inactive or inconclusive. Potency is read from the fitted curve at half-maximal effect.
SMILES,MCF10A rerep,KB-V1 cytotox,ELG1 DNA repair,SW480 rereplic,KB-3-1 tox
Cc1ccc(-c2ccc(=O)n(Cc3cccc(Br)c3)n2)cc1,u,16.4µM*,0.0%,u,u
CCOCCCNC(=O)c1ccc(/C=C2\Oc3ccccc3N(C)C2=O)cc1,-3.5%,i,-19.1%,-6.9%,i
COC(=O)[C@@H](NC(=O)O[C@H]1C(=O)c2ccc(OC)cc2O[C@@H]1c1ccc2c(c1)OCO2)C(C)C,18.3%,x,u,4.9%,x
O=C(COC(=O)c1cc(=O)[nH]c2ccccc12)NCCc1ccccc1,-7.1%,i,12.7%,-2.3%,i
COc1ccc(OC)c(NC(=O)c2nc(S(=O)(=O)Cc3ccccc3F)ncc2Cl)c1,x,i,x,x,u
COc1cc(C(=O)NNC(=S)NC(=O)c2ccc3c(c2)OCO3)cc(OC)c1OC,u,i,u,u,u
CCc1ccccc1Oc1nc2cc(-c3cccc(OC)c3)sc2c(=O)n1C,x,i,x,x,i
O=C(CN(c1ccccc1F)S(=O)(=O)c1ccccc1)NC1CCCCCC1,-1.2%,4.61µM*,-4.2%,1.4%,i
Oc1[nH]c2ccccc2c1N=Nc1nc2ccccc2s1,13.6%,i,u,-4.0%,i
COc1ccc(C(=O)Nc2cccc(C(C)=O)c2)c(OC)c1OC,29.5%,i,u,-1.5%[9.22 µM],i
COc1ccc(NC(=O)c2oc3ccc(S(=O)(=O)N4CCCCC4)cc3c2C)cc1Cl,x,u,x,x,i
COC(=O)c1ccccc1NC(=O)c1ccc(-c2nc(CSc3ccc(C)cc3)c(C)o2)cc1,x,i,x,x,i
COc1ccc(C2c3c(ncn(CCN4CCOCC4)c3=N)Oc3ccc4ccccc4c32)cc1 (stereo unspecified),u,14.6µM*!,4.6%,u,u
Cc1nn(Cc2ccccc2)c(Cl)c1/C=C/C(=O)OC(C(=O)NC(N)=O)C(C)C (stereo unspecified),6.51µM*,i,u,-39.1%,i
COc1cccc(NS(=O)(=O)c2cc3c4c(c2)CCC(=O)N4CCC3)c1,16.3%,u,-2.0%,0.4%,i
CN(C1CCCCC1)S(=O)(=O)c1ccc(C(=O)N2CCN(c3nc4ccccc4s3)CC2)cc1,9.6%,2.59µM*,9.2µM*,-3.6%,i
O=C(CCCCn1c(=O)[nH]c2ccsc2c1=O)N1CCN(c2cccc(Cl)c2)CC1,x,i,x,x,u
Cc1nc2ccc(S(=O)(=O)NCC(=O)N(C)Cc3ccccc3)cc2s1,-0.8%,u,u,-2.4%,i
Cc1nnc(-c2cccc(Br)c2)c2cn(-c3ccccc3)nc12,u,u,-5.2%,-2.7%,u
Cc1cc(C)n2nc(SCc3cccc(S(=O)(=O)N(C)C)c3)nc2n1,6.4%,i,-1.1%,1.7%,i
COc1cc(C2SCC(=O)N2CCCN(C)C)cc(OC)c1OC (stereo unspecified),13.6%,i,u,-13.3%,i
Cc1ccc(-n2nc(C)c3c(C(=O)OCC(=O)N(C)C4CCS(=O)(=O)C4)cc(-c4ccccc4)nc32)cc1 (stereo unspecified),20.6µM*!,i,-25.1%,4.0%,i
CC(=O)N1CC(c2ccccc2)C(c2ccc(Cl)cc2)=N1 (stereo unspecified),5.2%,14.6µM*,-3.4%,-2.1%,i
Clc1cccc(Cl)c1Cn1cnc2c(NCc3ccco3)ncnc21,15.8µM*,3.55µM*,u,10µM*,u
CCCCC(=O)NC(c1ccc(OC)c(OC)c1)c1c(O)ccc2ccccc12 (stereo unspecified),3.2%,14.6µM*,4.1%,-4.7%,i
SMILES,MCF10A rerep,KB-V1 cytotox,ELG1 DNA repair,SW480 rereplic,KB-3-1 tox
O=C(C1CCCN(c2nnc(-n3cccc3)s2)C1)N1CCN(c2ccccc2)CC1 (stereo unspecified),u,i,16.4µM*,u,i
N#C/C(=C\c1cccc(F)c1)c1nc(-c2cc3ccccc3oc2=O)cs1,x,u,x,x,i
Cc1cccc(-n2ncc3c(N4CCCc5ccccc54)ncnc32)c1,11.6µM*,8.2µM*,u,20.6µM*,u
CC(C)n1c(SCC(=O)Nc2nc3ccccc3s2)nc2c1c(=O)n(C)c(=O)n2C,u,i,x,u,i
CC(=O)Nc1ccc(NC(=O)c2cc(-c3cc(C)cc(C)c3O)n[nH]2)cc1,10.0%,i,23.1µM*,-23.7%,u
CCc1n[nH]c(=S)n1/N=C/c1cc(Br)c(O)c(OC)c1,-2.2%,u,6.1%,14.4%,i
CC(C)NC(=S)N1CCn2c(nc3ccccc32)C1,0.4%,i,-14.4%,-1.9%,i
CN1\C(=C/C=C/C=C/C=[N+](C)C)C(C)(C)c2ccccc21,u,8.2µM*,-24.4%,-91.5%,u
Cc1cccc(NC(=O)/C(C#N)=C/c2ccc(Sc3ccccc3)o2)c1C,18.4µM*,i,1.8%,u,i
CCN1CCN(C(=O)C2CCC(CNS(=O)(=O)c3ccccc3)CC2)CC1 (stereo unspecified),4.3%,i,5.8%,-10.3%,i
O=C(c1ccccc1)c1ccc2ccccc2c1,u,i,x,-7.2%,i
O=C1[C@@H]2[C@H](C(=O)N1O)[C@H]1C=C[C@@H]2C1,15.9%,i,12.0%,-3.0%[9.22 µM],i
COc1ccccc1CN1CCNC(=O)C1CC(=O)NCCCn1cccn1 (stereo unspecified),u,i,5.5%,5.7%,i
O=C(OCCN1C(=O)c2cccc3c(N4CCOCC4)ccc(c23)C1=O)c1ccccc1Cl,0.9%,i,11.6µM*,u,u
COc1ccc(CN(CC(=O)NC2CCCCC2)C(=O)CCCC(=O)Nc2ccccn2)cc1,0.8%,i,2.6%,-2.7%,i
COC(=O)C1(CC2CC(c3ccc(Cl)cc3)=NO2)CCN(C(=O)OC(C)(C)C)CC1 (stereo unspecified),u,i,-23.6%,24.2%,i
CCCn1c(SCc2nc3sc(C)c(C)c3c(=O)[nH]2)nc2ccccc2c1=O,u,9.2µM*,-13.1%,-6.7%,i
C/C(CC(=O)NC1CCCCCC1)=N\NC(=O)c1cnccn1,-3.1%,i,12.5%,0.517µM*,i
Cc1c(C(=O)N2CCN(c3ccccn3)CC2)sc2ncnc(N3CCN(c4ccccc4)CC3)c12,13.3%,u,x,0.7%,i
CCCc1c(-c2cccc(Br)c2)ncn1Cc1ccccc1OC,x,18.4µM*,x,x,u

# From PubChem BioAssay
